Measurements as given in PubChem BioAssay (NCATS).
Inconclusive results are not listed. Active and inactive are the calls of the source. The call rests on the fitted dose curve; in most records, active means well fitted inhibition curve with a large enough effect; inconclusive means small, poorly fitted or top-dose-only effect; inactive means flat fitted curve, though single readings scatter.

What was measured:
Assay in all cases: qHTS profiling for inhibitors of Plasmodium falciparum proliferation (AID 504749); further: nearly all actives have a fitted effect of over 60% in size
Conditions in all cases: P. falciparum in erythrocytes, SYBR Green DNA, 72 h; series mostly up to 28.7 µM
AA1029 = tested on: AA1029
In short: (§1)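 Parasite proliferation within erythrocytes, 72 h exposure. Endpoint: SYBR Green I fluorescence after overnight lysis at room temperature. Controls: 0.29 uM artemisinin, DMSO.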

ATS95 = tested on: ATS95
In short: as §1

C2A = tested on: C2A
In short: as §1

CP211 = tested on: CP211
In short: as §1

CP215 = tested on: CP215
In short: as §1

CP217 = tested on: CP217
In short: as §1

CP250 = tested on: CP250
In short: as §1

CP252 = tested on: CP252
In short: as §1

CP256 = tested on: CP256
In short: as §1

CP265 = tested on: CP265
In short: as §1

CP268 = tested on: CP268
In short: as §1

CP297 = tested on: CP297
In short: as §1

CP315 = tested on: CP315
In short: as §1

CP325 = tested on: CP325
In short: as §1

CP329 = tested on: CP329
In short: as §1

N140 = tested on: N140
In short: as §1

PAD = tested on: PAD
In short: as §1

SC27B = tested on: SC27B
In short: as §1

TAB113 = tested on: TAB113
In short: as §1

TAB165 = tested on: TAB165
In short: as §1

Measured: Potency
Potency means the concentration at half of the fitted maximal effect.

CC(=O)NC1[C@H](O)C[C@@](O)(C(=O)O)O[C@H]1[C@H](O)[C@H](O)CO (stereo not given in full)
inactive: all assays above

CC(C)(C)C(=O)OCC(=O)C1CCC2C3CCC4=CC(=O)CCC4(C)C3CCC12C (stereo not given)
inactive: all assays above

CC1(C)C2CC[C@]1(C)[C@@H](O)C2
inactive: all assays above

CC[C@@]1(O)C[C@H](O[C@H]2C[C@@H](N(C)C)[C@@H](O[C@H]3C[C@@H](O)[C@@H](O[C@H]4CCC(=O)[C@@H](C)O4)[C@@H](C)O3)[C@@H](C)O2)c2c(cc3c(c2O)C(=O)c2c(O)cccc2C3=O)[C@H]1C(=O)OC
active: AA1029 199 nM | ATS95 316 nM | C2A 178 nM | CP211 849 nM | CP215 849 nM | CP217 251 nM | CP250 251 nM | CP252 224 nM | CP256 282 nM | CP265 224 nM | CP268 953 nM | CP297 953 nM | CP315 1350 nM | CP325 849 nM | CP329 849 nM | N140 178 nM | PAD 178 nM | SC27B 316 nM | TAB113 199 nM | TAB165 141 nM

O=[N+]([O-])O[C@H]1CO[C@H]2[C@@H]1OC[C@H]2O
inactive: all assays above

OCCN1CC(O)C(O)C(O)C1CO (stereo not given)
inactive: all assays above
